Results taken from PubChem BioAssay (Tox21).
Where “and” joins values, the source holds several entries; their conditions need not be identical. Identical values can stand only once. Records with an inconclusive call do not appear. The source holds several records for some structures; these can differ, active in one and inactive in another. Calls of active or inactive are those of the source. Unless noted, calls follow the shape of the dose curve; as a rule, active = well fitted curve in the direction sought with a large enough effect in the repeat runs; inconclusive = weak or mixed curves; inactive = no such curve, though single readings can be large; an effect the other way counts as inactive or inconclusive.

Legend:
[1] = qHTS RealTime-Glo MT Cell Viability Assay in HEK293 cells - 0 hour (AID 1224880); details: RealTime-Glo luminescence; series mostly up to 76.8 µM; also: top concentration of the series differs between compounds; nearly all actives have a fitted effect of over 45% in size
How it was run: (§1)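 HEK293 + NanoLuc + prosubstrate, 600 cells/well; 5 h, 37 C/5% CO2; compound 23 nL in DMSO by pintool; 37 C; luminescence read at 0, 8, 16, 24, 32 and 40 h time points.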

[2] = A CellTox Green Cytotoxicity Assay to monitor cytotoxicity in HEK293 cells - 32 hour (AID 1224881); details: CellTox Green fluorescence; series mostly up to 76.8 µM; also: nearly all actives have a fitted effect of over 40% in size
How it was run: (§2)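 Tox21 screen in HEK293: membrane-impermeant cyanine dye fluoresces on binding dead-cell DNA; compound pinned 5 h post-seeding, plates held at 37 C, signal read repeatedly through 40 h.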

[3] = A CellTox Green Cytotoxicity Assay to monitor cytotoxicity in HepG2 cells - 0 hour (AID 1224882); details: CellTox Green fluorescence; series mostly up to 76.8 µM; also: nearly all actives have a fitted effect of over 35% in size
How it was run: (§3)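 Measurements at 0, 8, 16, 24, 32 and 40 h of treatment captured CellTox Green fluorescence in HepG2 cells that had been co-plated with reagent and preincubated 5 h at 37 C/5% CO2.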

[4] = A CellTox Green Cytotoxicity Assay to monitor cytotoxicity in HepG2 cells - 32 hour (AID 1224883); details: CellTox Green fluorescence; series mostly up to 76.8 µM; also: nearly all actives have a fitted effect of over 50% in size; also: potency is read from the fitted curve at half-maximal effect
How it was run: as §3

[5] = A CellTox Green Cytotoxicity Assay to monitor cytotoxicity in HEK293 cells - 8 hour (AID 1224884); details: CellTox Green fluorescence; series mostly up to 76.8 µM; also: nearly all actives have a fitted effect of over 35% in size
How it was run: as §2

[6] = qHTS RealTime-Glo MT Cell Viability Assay in HepG2 cells - 16 hour (AID 1224885); details: RealTime-Glo luminescence; series mostly up to 76.8 µM; also: nearly all actives have a fitted effect of over 50% in size
How it was run: (§4)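 qHTS, HepG2, 600 cells/well, RealTime-Glo (NanoLuc + prosubstrate) added with cells; 5 h preincubation; DMSO compound addition; 37 C; luminescence at 0/8/16/24/32/40 h.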

[7] = qHTS RealTime-Glo MT Cell Viability Assay in HEK293 cells - 24 hour (AID 1224886); details: RealTime-Glo luminescence; series mostly up to 76.8 µM; also: nearly all actives have a fitted effect of over 50% in size; also: potency is read from the fitted curve at half-maximal effect
How it was run: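 Assay medium contained NanoLuc luciferase plus cell-permeant prosubstrate, added with HEK293 cells at 600 cells/well. After 5 h at 37 C/5% CO2 compounds were added; plates stayed at 37 C for 40 h with serial luminescence reads.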

[8] = qHTS RealTime-Glo MT Cell Viability Assay in HEK293 cells - 8 hour (AID 1224887); details: RealTime-Glo luminescence; series mostly up to 76.8 µM; also: nearly all actives have a fitted effect of over 50% in size; also: potency is read from the fitted curve at half-maximal effect
How it was run: as §1

[9] = A CellTox Green Cytotoxicity Assay to monitor cytotoxicity in HEK293 cells - 16 hour (AID 1224888); details: CellTox Green fluorescence; series mostly up to 76.8 µM; also: nearly all actives have a fitted effect of over 35% in size
How it was run: as §2

[10] = qHTS RealTime-Glo MT Cell Viability Assay in HepG2 cells - 0 hour (AID 1224889); details: RealTime-Glo luminescence; series mostly up to 76.8 µM; also: nearly all actives have a fitted effect of over 50% in size; also: potency is read from the fitted curve at half-maximal effect
How it was run: as §4

[11] = A CellTox Green Cytotoxicity Assay to monitor cytotoxicity in HepG2 cells - 8 hour (AID 1224890); details: CellTox Green fluorescence; series mostly up to 76.8 µM; also: nearly all actives have a fitted effect of over 45% in size
How it was run: as §3

[12] = qHTS assay to identify small molecule antagonists of the estrogen receptor alpha (ER-alpha) signaling pathway using the BG1 cell line in the presence of 0.1 nM 17-beta-estradiol - cell viability counter screen (AID 1259241); details: VM7Luc4E2 (BG1) viability, CellTiter-Fluor protease, 22 h, 0.1 nM estradiol agonist added; series mostly up to 92.4 µM; also: nearly all actives have a fitted effect of over 40% in size; also: potency is read from the fitted curve at half-maximal effect
How it was run: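 Cells were plated and left 24 hr, compounds in DMSO were pinned in, 17beta-estradiol was added to 0.1 nM final, and after 22 hr CellTiter-Fluor reagent was added for 30 min before fluorescence was read.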

[13] = qHTS assay to identify small molecule antagonists of the androgen receptor (AR) signaling pathway using the MDA cell line in the presence of 0.5 nM R1881 - cell viability counter screen (AID 1259242); details: MDA-kb2 viability, CellTiter-Fluor protease fluorescence, 16 h; series mostly up to 92.4 µM; also: nearly all actives have a fitted effect of over 45% in size
How it was run: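 Concentration-response screen of compounds for toxicity in MDA-kb2 reporter cells: 16 hr at 37C with 0.5 nM R1881, endpoint live-cell protease fluorescence measured in the reporter wells.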

[14] = biological target: Estrogen receptor (Homo sapiens) (UniProt P03372); assay: qHTS assay to identify small molecule antagonists of the estrogen receptor alpha (ER-alpha) signaling pathway using the BG1 cell line in the presence of 0.1 nM 17-beta-estradiol (AID 1259244); details: VM7Luc4E2 (BG1) ERE-luciferase, antagonist mode, 0.1 nM E2, 22 h; series mostly up to 92.4 µM; also: nearly all actives have a fitted effect of over 50% in size; also: potency is read from the fitted curve at half-maximal effect
Estrogen receptor (Homo sapiens), sequence (P03372 whole entry, looked up): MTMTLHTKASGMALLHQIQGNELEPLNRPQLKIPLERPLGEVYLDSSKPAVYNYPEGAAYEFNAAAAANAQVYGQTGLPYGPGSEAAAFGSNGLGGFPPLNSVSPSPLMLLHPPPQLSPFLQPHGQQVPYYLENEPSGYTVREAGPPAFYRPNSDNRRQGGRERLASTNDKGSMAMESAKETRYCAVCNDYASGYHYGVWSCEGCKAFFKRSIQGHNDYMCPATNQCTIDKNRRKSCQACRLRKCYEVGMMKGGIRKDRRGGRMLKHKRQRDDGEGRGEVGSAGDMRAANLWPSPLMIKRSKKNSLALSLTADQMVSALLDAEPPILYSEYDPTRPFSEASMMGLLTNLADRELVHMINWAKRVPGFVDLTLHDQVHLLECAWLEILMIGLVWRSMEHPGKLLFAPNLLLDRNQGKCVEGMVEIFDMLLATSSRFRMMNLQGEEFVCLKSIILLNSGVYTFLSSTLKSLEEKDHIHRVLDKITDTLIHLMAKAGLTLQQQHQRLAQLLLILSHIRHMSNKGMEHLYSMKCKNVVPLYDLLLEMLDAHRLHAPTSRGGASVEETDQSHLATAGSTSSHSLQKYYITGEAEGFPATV
How it was run: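 Compounds were tested against 0.1 nM (final) 17beta-estradiol in VM7Luc4E2 cells, which express full-length ER-alpha and an ERE-luciferase reporter; luminescence was recorded following 22 h exposure.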

[15] = qHTS assay to identify small molecule HDAC inhibitors (AID 1259364); details: HCT-116 HDAC-Glo I/II luminescence, 2 h; series mostly up to 92.4 µM;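 also: wild-type HCT-116 cells with endogenous class I/II HDAC activity; top concentration of the series differs between compounds; nearly all actives have a fitted effect of over 45% in size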
How it was run: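 Screening used wild-type human colon HCT-116 cells incubated overnight, dosed with compounds for 2 hours, and assayed with a homogeneous luminogenic HDAC I/II reagent for 30 minutes at room temperature.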

[16] = qHTS assay to identify small molecule HDAC inhibitors - cell viability counter screen (AID 1259365); details: HCT-116 viability, CellTiter-Glo ATP luminescence, 2 h; series mostly up to 92.4 µM; also: nearly all actives have a fitted effect of over 50% in size
How it was run: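 Counter screen in wild-type HCT-116 cells: compounds dissolved in DMSO are pin-transferred onto overnight-plated cells and left 2hr at 37C. ATP-based CellTiter-Glo luminescence then measures viable cells.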

[17] = qHTS assay to identify small molecule antagonists of the sonic hedgehog signaling (Shh) pathway - cell viability counter screen (AID 1259367); details: NIH/3T3 Gli1-Luc viability, CellTiter-Fluor, 24 h; series mostly up to 92.4 µM; also: nearly all actives have a fitted effect of over 55% in size; also: potency is read from the fitted curve at half-maximal effect
How it was run: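 CellTiter-Fluor signal in conditioned medium-stimulated 3T3 Gli1-Luc cells, 23 hr compound exposure, 37C.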

[18] = biological target: Androgen receptor (Homo sapiens) (UniProt P10275); assay: qHTS assay to identify small molecule antagonists of the androgen receptor (AR) signaling pathway using the MDA cell line in the presence of 0.5 nM R1881 (AID 1259243); details: MDA-kb2 MMTV-luciferase, R1881 0.5 nM, 16 h; series mostly up to 92.4 µM; also: nearly all actives have a fitted effect of over 50% in size
Androgen receptor (Homo sapiens), sequence (P10275 whole entry, looked up): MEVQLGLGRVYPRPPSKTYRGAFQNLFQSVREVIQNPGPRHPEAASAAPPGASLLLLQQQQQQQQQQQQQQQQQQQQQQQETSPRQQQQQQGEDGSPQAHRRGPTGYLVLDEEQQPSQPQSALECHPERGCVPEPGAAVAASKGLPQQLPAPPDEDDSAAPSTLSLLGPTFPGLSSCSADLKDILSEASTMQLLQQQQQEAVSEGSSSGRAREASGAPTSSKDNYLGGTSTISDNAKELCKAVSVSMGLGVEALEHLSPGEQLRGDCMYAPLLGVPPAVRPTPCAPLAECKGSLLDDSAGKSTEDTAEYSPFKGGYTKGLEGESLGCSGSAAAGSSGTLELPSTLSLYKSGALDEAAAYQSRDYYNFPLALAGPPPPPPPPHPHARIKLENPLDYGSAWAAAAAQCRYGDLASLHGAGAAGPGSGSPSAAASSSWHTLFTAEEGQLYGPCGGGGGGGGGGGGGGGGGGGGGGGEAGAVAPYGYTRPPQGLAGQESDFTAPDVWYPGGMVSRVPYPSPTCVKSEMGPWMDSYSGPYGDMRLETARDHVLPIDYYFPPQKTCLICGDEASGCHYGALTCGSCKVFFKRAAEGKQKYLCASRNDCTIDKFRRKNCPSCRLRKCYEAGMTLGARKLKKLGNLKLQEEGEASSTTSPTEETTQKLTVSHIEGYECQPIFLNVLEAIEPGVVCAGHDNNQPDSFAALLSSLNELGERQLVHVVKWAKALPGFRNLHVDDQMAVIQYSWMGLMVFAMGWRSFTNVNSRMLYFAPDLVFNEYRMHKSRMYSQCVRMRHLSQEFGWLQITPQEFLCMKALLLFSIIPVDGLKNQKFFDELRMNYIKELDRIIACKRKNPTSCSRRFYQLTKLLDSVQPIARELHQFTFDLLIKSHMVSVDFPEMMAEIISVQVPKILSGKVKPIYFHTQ
How it was run: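 With R1881 held at 0.5 nM (final), compound effects on MMTV-luciferase expression in MDA-kb2 cells were scored by luminescence after a 16 hr, 37C incubation.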

[19] = qHTS assay to identify small molecule agonists of the sonic hedgehog signaling (Shh) pathway - cell viability counter screen (AID 1259366); details: NIH/3T3 Gli1-Luc viability, CellTiter-Fluor, 24 h; series mostly up to 92.4 µM; also: nearly all actives have a fitted effect of over 50% in size
How it was run: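 Cells are plated at 2,000 per well and left 4hr at 37C, 5% CO2 before compound addition. After 23hr of treatment, CellTiter-Fluor reagent is added for 1hr at 37C and fluorescence is measured.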

[20] = qHTS assay to identify small molecule phospholipidosis (PLD) inducers (AID 1259344; active = well fitted curve in the direction sought with a large enough effect; an effect the other way counts as inactive or inconclusive); details: HepG2 phospholipidosis, LipidTOX Red imaging, 24 h; series mostly up to 38.3 µM
How it was run: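 Accumulated phospholipid, stained red by LipidTOX during 24 h compound treatment of HepG2 cells at 37 C, is quantified from images as pit number and intensity, normalised per cell using Hoechst-stained nuclei.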

Measured: Potency

CC1(C)CC(N=C=O)CC(C)(CN=C=O)C1 (centres undefined)
not listed: [18] | [19] | [20]
inactive: all other assays above

O=Nc1ccc(O)cc1
24 µM (active) and inactive: [8]
not listed: [12] | [19] | [20]
inactive: all other assays above

OC1CCCC1
not listed: [18] | [20]
inactive: all other assays above

CC1CC(OC(=O)c2ccccc2O)CC(C)(C)C1 (centres undefined)
60.5 µM (active) and inactive: [17]
not listed: [14] | [18]
inactive: all other assays above

CC(=O)[C@@]1(O)CC[C@H]2[C@@H]3CCC4=CC(=O)CC[C@]4(C)[C@H]3CC[C@@]21C
active: [10] 6.16 µM and 8.49 µM
not listed: [12] | [14] | [18]
inactive: all other assays above

OCCOCCOCCOCCO
not listed: [12] | [18] | [19] | [20]
inactive: all other assays above

Cc1cc(=O)[nH]c(C(C)C)n1
not listed: [20]
inactive: all other assays above

C[C@@H](O)[C@H]1C(=O)N2C(C(=O)O)=C(S[C@@H]3CN[C@H](C(=O)N(C)C)C3)[C@H](C)[C@H]12
not listed: [14] | [18] | [19]
inactive: all other assays above

O=C(Cl)c1c(Cl)c(Cl)c(C(=O)Cl)c(Cl)c1Cl
not listed: [12] | [18] | [19] | [20]
inactive: all other assays above

O=S(=O)(Oc1ccc(Cl)cc1Cl)c1ccccc1
not listed: [18] | [20]
inactive: all other assays above

S=c1nc[nH]c2nc[nH]c12
active: [7] 19 µM
not listed: [12] | [18]
inactive: all other assays above

CCc1ccc(O)cc1
not listed: [14] | [20]
inactive: all other assays above

CCCCOCCOCCOC(=O)CCCCC(=O)OCCOCCOCCCC
not listed: [18] | [20]
inactive: all other assays above

O=C(O)c1ccc([N+](=O)[O-])cc1
not listed: [14] | [18] | [19] | [20]
inactive: all other assays above

CC(C)(C)C(=O)C1C(=O)c2ccccc2C1=O
active: [12] 54.5 µM | [14] 61.1 µM | [17] 60.5 µM
54.4 µM (active) and inactive: [4]
not listed: [18] | [19] | [20]
inactive: all other assays above

Clc1cc(Cl)c(Cl)cc1Cl
not listed: [12] | [18] | [19] | [20]
inactive: all other assays above

CC#C[C@]1(O)CC[C@H]2[C@@H]3CCC4=CC(=O)CCC4=C3[C@@H](c3ccc(N(C)C)cc3)C[C@@]21C
active: [7] 49 µM | [8] 43.6 µM
not listed: [14] | [18] | [19]
inactive: all other assays above

C[C@@H]1O[C@@H](OC[C@H]2O[C@@H](Oc3c(-c4ccc(O)c(O)c4)oc4cc(O)cc(O)c4c3=O)[C@H](O)[C@@H](O)[C@@H]2O)[C@H](O)[C@H](O)[C@H]1O
not listed: [12] | [14]
inactive: all other assays above

CC1COc2ccccc2N1C(=O)C(Cl)Cl (centres undefined)
not listed: [12] | [14] | [17] | [18] | [20]
inactive: all other assays above

O=[N+]([O-])c1cccc(Cl)c1
not listed: [12] | [18] | [19] | [20]
inactive: all other assays above

O=C(O)c1cc(-c2ccccc2)nc2ccccc12
not listed: [12] | [14] | [15]
inactive: all other assays above

OC[C@@H](O)[C@@H](O)[C@H](O)[C@@H](O)CO
not listed: [12] | [18] | [20]
inactive: all other assays above

COC(=O)Nc1nc2ccc(Sc3ccccc3)cc2[nH]1
active: [4] 2.19 µM and 952 nM | [7] 871 nM and 952 nM | [8] 1.74 µM and 2.13 µM | [17] 8.63 µM
not listed: [12] | [14] | [18]
inactive: all other assays above

Cc1cc(O)cc(C)c1Cl
not listed: [14] | [18]
inactive: all other assays above

CCCCC/C=C\C/C=C\CCCCCCCC(=O)OC
not listed: [18] | [20]
inactive: all other assays above

NC(=O)/N=N/C(N)=O
not listed: [18] | [20]
inactive: all other assays above

CCCCNC(N)=O
not listed: [14] | [18] | [19] | [20]
inactive: all other assays above

C=C(C#N)C(=O)OCC
not listed: [14] | [18] | [19] | [20]
inactive: all other assays above
